This is an account of results in PubChem BioAssay (NCATS).

“And” between values parts separate entries of the source, which are not always exact repeats. Identical values can stand only once. Records with an inconclusive call do not appear. Some compounds were tested as several samples or in several runs, with calls that do not always agree. The source made the active and inactive calls. Unless noted, calls come from the whole dose curve.
Potency is the fitted concentration of half-maximal effect.

Chain of Cytochrome P450 1A2 (Homo sapiens) (P05177 whole entry, looked up): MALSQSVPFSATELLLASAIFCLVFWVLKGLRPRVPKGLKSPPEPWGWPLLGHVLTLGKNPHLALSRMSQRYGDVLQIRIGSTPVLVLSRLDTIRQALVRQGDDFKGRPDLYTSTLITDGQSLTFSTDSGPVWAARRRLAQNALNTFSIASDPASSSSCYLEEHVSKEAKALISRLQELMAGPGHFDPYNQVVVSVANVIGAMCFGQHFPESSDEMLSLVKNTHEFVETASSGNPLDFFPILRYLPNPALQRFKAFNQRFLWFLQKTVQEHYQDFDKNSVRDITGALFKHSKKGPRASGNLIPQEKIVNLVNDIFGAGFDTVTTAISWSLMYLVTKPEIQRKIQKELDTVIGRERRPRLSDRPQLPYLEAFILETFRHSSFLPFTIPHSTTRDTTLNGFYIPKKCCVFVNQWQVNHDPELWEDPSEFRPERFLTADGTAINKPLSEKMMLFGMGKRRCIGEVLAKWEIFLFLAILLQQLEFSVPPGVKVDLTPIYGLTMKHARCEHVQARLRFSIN

The first assay has as its target Cytochrome P450 1A2 (Homo sapiens) (UniProt P05177). Kind of assay: p450-cyp1a2 (AID 410).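 For activity change, negative = inhibition: -100% = full effect of reference inhibitor.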 The settings on record: recombinant CYP1A2, luciferin-ME demethylation, luminescence; series mostly up to 57 µM; activity change, negative = inhibition: at the top concentration. In short, it runs like this: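 Inhibition was calculated relative to 57 uM furafylline (full inhibition). The reaction used human CYP1A2 at 20nM with Luciferin-ME at its Km, 100uM, driven by an NADPH-regenerating system for 60 min at room temperature.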
With `Cc1ncsc1CCCl`, the Potency is 31.6 µM (active). `O=C(O)CCCc1ccc(N(CCCl)CCCl)cc1`: the Potency result is “inactive”.

For `O=c1[nH]oc2c1CCNC2`, the Potency result is “inactive”. As to `CCCCC/C=C\C/C=C\C/C=C\C/C=C\CCCC(=O)NCC(=O)O`, the “activity change, negative = inhibition” value is -16.3% (inactive). Consider `COc1c2c(cc3c1OCO3)CCN(C)C2`, for which the Potency is 2 µM (active). With `CNC(C)(C)Cc1ccccc1`, the “activity change, negative = inhibition” value is -1.9% [at 25.6 µM] (inactive). Consider `CCC1(CC)C(=O)C=CNC1=O`, for which the “activity change, negative = inhibition” value was -8.1% [at 25.6 µM] (inactive). Still for that read-out and setting: with `NCCc1ccc(O)cc1` the figure was -14.6% (inactive); with `O=P1(N(CCCl)CCCl)NCCCO1` (stereo unspecified), 8% (inactive).

As to `O=C(CCCN1CCC2(CC1)C(=O)NCN2c1ccccc1)c1ccc(F)cc1`, the Potency entry was “inactive and 25.1 µM (active)”. As for `O=c1oc2ccccc2c(O)c1Cc1c(O)c2ccccc2oc1=O`, the Potency was 12.6 µM (active).

System in a further assay: not listed separately
The experiment in a line: Cell Viability - Jurkat (AID 426;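 active = dose-dependent loss of cell ATP signal giving a full or clear fitted curve, ranked by lower potency value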;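 note: cells exposed to compound for 40 hours at 37 °C before ATP read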). The conditions noted are these: qHTS. In short, it runs like this: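 Seed 5000 Jurkat E6-1 cells/well; add compound; incubate 40 hr at 37 °C; add CellTiter-Glo; wait 20 min at room temperature; read luminescence. Fit concentration-response with Hill equation for AC50.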
For orientation: qHTS replaces the single test concentration by a dilution series.
Turning to `CCC(C)(C)c1ccc(O)cc1`, the Potency is > 92 µM (inactive).

`C[C@]12CCC(=O)C=C1CC[C@@H]1[C@@H]2CC[C@]2(C)C(=O)CC[C@@H]12`: the Potency is > 92 µM (inactive). The same measure, in the same setting: next, `Nc1ccccc1`: > 92 µM (inactive). Still for that read-out and setting: next, `O=C(O)CCCc1ccc(N(CCCl)CCCl)cc1`: 22.8 µM (active).

As for `CCOC(=O)CC(SP(=S)(OC)OC)C(=O)OCC` (stereo unspecified), the Potency is > 92 µM (inactive). The same measure, in the same setting: with `C[C@]1(O)CC[C@H]2[C@@H]3CCC4=CC(=O)CC[C@]4(C)[C@@]3(F)[C@@H](O)C[C@@]21C` the figure was > 92 µM (inactive). As to `COc1cc(OC)c(OC)cc1C=O`, the Potency was > 92 µM (inactive). As for `CC(C)c1cccc(C(C)C)c1O`, the Potency was > 92 µM (inactive). The same measure, in the same setting: next, `COC(=O)C(c1ccccc1)C1CCCCN1` (stereo unspecified): > 92 µM (inactive); `Oc1ccc(Cl)cc1`: > 92 µM (inactive).
